Screens deposited in PubChem BioAssay by NMMLSC.
Sampled rows, rich in hits. Any-hit rate of the full collection: about 3.5%.
BoNT-F LC inh = BoNT F light chain protease inhibition; Multiplex microsphere protease cleavage assay, flow cytometry; inhibition, % at 10 µM; 360,000 compounds, 0.22% hits; AID 588497; in the data active = inhibition above about 35%, passing the limit was not always enough; inconclusive = no clear call, values can overlap the other calls
BoNT-A LC inh2 = blocks Botulinum neurotoxin A light chain protease | multiplex microsphere protease substrate cleavage, flow cytometry | inhibition, % at 10 µM | 360,000 compounds, 0.17% hits | AID 588499
Autofluor counter = compound fluorescence in toxin protease inhibitor counterscreen. compound autofluorescence counterscreen, microsphere flow cytometry; active compounds read high. fluorescence intensity (concentration not given with the values). 360,000 compounds, 3.1% hits. AID 624483; in the data active = fluorescence intensity above about 16000; inconclusive = no clear call, values can overlap the other calls
Anthrax LF prot = inhibitors of Bacillus anthracis lethal factor protease | inhibition, % at 10 µM | multiplex microsphere protease cleavage assay, LF | 360,000 compounds, 0.12% hits
Target sequence (P15917 whole entry, looked up): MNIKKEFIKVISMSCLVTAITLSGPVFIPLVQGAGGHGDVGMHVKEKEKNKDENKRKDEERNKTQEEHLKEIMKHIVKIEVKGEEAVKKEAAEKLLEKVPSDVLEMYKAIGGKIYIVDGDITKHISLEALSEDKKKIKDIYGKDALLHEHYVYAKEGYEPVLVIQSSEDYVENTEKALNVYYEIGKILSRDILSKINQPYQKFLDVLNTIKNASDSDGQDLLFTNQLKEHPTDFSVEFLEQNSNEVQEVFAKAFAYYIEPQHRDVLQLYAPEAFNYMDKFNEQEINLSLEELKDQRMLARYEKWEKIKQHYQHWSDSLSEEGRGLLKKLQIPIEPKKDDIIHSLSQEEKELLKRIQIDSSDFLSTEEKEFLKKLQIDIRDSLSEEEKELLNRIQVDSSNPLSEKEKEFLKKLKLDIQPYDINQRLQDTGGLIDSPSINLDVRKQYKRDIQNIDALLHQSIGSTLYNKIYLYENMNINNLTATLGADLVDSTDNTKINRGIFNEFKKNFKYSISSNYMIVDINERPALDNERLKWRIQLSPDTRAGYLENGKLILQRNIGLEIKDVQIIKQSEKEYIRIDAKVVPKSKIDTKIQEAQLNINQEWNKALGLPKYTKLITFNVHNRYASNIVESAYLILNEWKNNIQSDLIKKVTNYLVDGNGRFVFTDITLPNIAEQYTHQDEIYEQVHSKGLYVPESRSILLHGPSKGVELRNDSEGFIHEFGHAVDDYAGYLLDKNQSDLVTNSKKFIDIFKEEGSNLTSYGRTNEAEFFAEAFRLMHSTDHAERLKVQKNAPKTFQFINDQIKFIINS
Numbers stand for hits. Cut-off read from the data, not from the text of the source, unless noted: active = inhibition above about 30%; inconclusive = no clear call, values can overlap the other calls; inactive = below that.

Screening CCc1nnc(NC(=O)CSc2nnc(CNc3cccc(C)c3)n2-c2ccccc2)s1 returned BoNT-F LC inh inactive, BoNT-A LC inh2 inactive, Autofluor counter inactive and Anthrax LF prot inactive.
Screening O=C(C[C@H]1C[C@H](C(=O)N2CCCCC2)[C@@]2(CCc3ccccc3)c3[nH]c4cc(-c5ccco5)ccc4c3CCN2C1=O)NCCC1=CCCCC1 returned BoNT-F LC inh inactive, BoNT-A LC inh2 inactive, Autofluor counter inactive and Anthrax LF prot inactive.
`COc1ccc(-c2nn(-c3ccccc3)cc2C(=O)NC(=S)Nc2cc(Cl)ccc2Cl)cc1` gave BoNT-F LC inh inactive, BoNT-A LC inh2 inactive, Autofluor counter inactive and Anthrax LF prot inactive.
Screening Cn1c2c(c(=O)n(C)c1=O)CN(CCCN1CCOCC1)CN2 returned BoNT-F LC inh inactive, BoNT-A LC inh2 inactive, Autofluor counter 16352 and Anthrax LF prot inactive.
C=CC(=O)N=c1sc2ccccc2n1-c1ccccc1 was read as BoNT-F LC inh inactive, BoNT-A LC inh2 inactive, Autofluor counter inactive and Anthrax LF prot inactive.
O=C(Cc1cccs1)N(CC1CCCO1)C1(C(=O)NC2CCCC2)CCCCC1 (stereo not drawn) was read as BoNT-F LC inh inactive, BoNT-A LC inh2 inactive, Autofluor counter inactive and Anthrax LF prot inactive.
Screening Cc1ccc(Nc2nnc(SCC(=O)Nc3cccnc3Cl)s2)cc1C returned BoNT-F LC inh inactive, BoNT-A LC inh2 inactive, Autofluor counter inactive and Anthrax LF prot inactive.
For COc1ccc(Cc2c(-c3ccccc3)nc3cc(C)c(Br)c(C)n23)c(C)c1 the results were BoNT-F LC inh inactive, BoNT-A LC inh2 inactive, Autofluor counter inactive and Anthrax LF prot inactive.
`CCn1c(SCC(=O)N2CCCC2)nnc1-c1ccc(S(=O)(=O)N2CCCCCC2)cc1` gave BoNT-F LC inh inactive, BoNT-A LC inh2 inconclusive, Autofluor counter 19519 and Anthrax LF prot inactive.
O=C(NCCN1CCN(Cc2ccccc2Cl)CC1)Nc1ccccc1 was read as BoNT-F LC inh inactive, BoNT-A LC inh2 inactive, Autofluor counter 23034 and Anthrax LF prot inactive.
For O=c1c2nnn(Cc3ccc(Cl)cc3)c2ncn1Cc1ccc(F)cc1 the results were BoNT-F LC inh inactive, BoNT-A LC inh2 inactive, Autofluor counter 22862 and Anthrax LF prot inactive.
For COc1ccc(OCc2nnc(SCC(N)=O)n2-c2ccccc2OC)cc1 the results were BoNT-F LC inh inactive, BoNT-A LC inh2 inactive, Autofluor counter 19312 and Anthrax LF prot inactive.
`COc1ccccc1/C=C/C=C1N=C(/C=C/c2ccc(Cl)cc2)OC/1=O` gave BoNT-F LC inh inactive, BoNT-A LC inh2 inactive, Autofluor counter inactive and Anthrax LF prot inactive.
O=C(Nc1cccc(S(=O)(=O)N2CCCC2)c1)c1cccc(S(=O)(=O)N2CCOCC2)c1 was read as BoNT-F LC inh inactive, BoNT-A LC inh2 inactive, Autofluor counter inactive and Anthrax LF prot inactive.
For O=C(Nc1ccc(S(=O)(=O)NCc2ccco2)cc1)c1cccc(F)c1 the results were BoNT-F LC inh inactive, BoNT-A LC inh2 inactive, Autofluor counter inactive and Anthrax LF prot inactive.
`CCOC(=O)/C(=C/C=C1\Sc2cc(OCC)c(OCC)cc2N1CC)C(C)=O` gave BoNT-F LC inh 44, BoNT-A LC inh2 inactive, Autofluor counter 23889 and Anthrax LF prot inactive.
For COc1cccc(NC(=O)c2sc3nc(N4CCOCC4)c4c(c3c2N)CCCC4)c1 the results were BoNT-F LC inh inactive, BoNT-A LC inh2 inactive, Autofluor counter inactive and Anthrax LF prot inactive.
For COC(=O)CSc1nnc(CNC(=O)c2ccc(S(=O)(=O)N3CCCCC3)cc2)n1C the results were BoNT-F LC inh inactive, BoNT-A LC inh2 inactive, Autofluor counter 24100 and Anthrax LF prot inactive.
Screening COC(=O)C1=CN(C)C=C(C(=O)OC)C1c1ccc(O)c(OC)c1 returned BoNT-F LC inh inactive, BoNT-A LC inh2 inconclusive, Autofluor counter 23196 and Anthrax LF prot inactive.
O=C(C1CCC(=O)N(C2CCCC2)C1)N1CCN(Cc2cccc(F)c2)CC1 (stereo not drawn) was read as BoNT-F LC inh inactive, BoNT-A LC inh2 inactive, Autofluor counter inactive and Anthrax LF prot inactive.
O=[N+]([O-])c1ccc(OCCCCN2CCc3ccccc3C2)cc1 was read as BoNT-F LC inh inactive, BoNT-A LC inh2 inactive, Autofluor counter inactive and Anthrax LF prot inactive.
Screening O=C(O)c1ccc2c(c1)C(c1ccccc1)OC2=O (stereo not drawn) returned BoNT-F LC inh inactive, BoNT-A LC inh2 inactive, Autofluor counter 16408 and Anthrax LF prot inactive.
COc1ccc(-c2cc(-c3ccccc3)nc(-c3ccc4c(c3)NC(=O)CO4)c2)cc1 was read as BoNT-F LC inh inactive, BoNT-A LC inh2 inconclusive, Autofluor counter 19614 and Anthrax LF prot inactive.
For CN1/C(=C/C2CC(=O)NC2=O)C(C)(C)c2ccccc21 (stereo not drawn) the results were BoNT-F LC inh inactive, BoNT-A LC inh2 inactive, Autofluor counter 19664 and Anthrax LF prot inactive.
For Fc1ccc(-c2nnc(-c3ccc4ccccc4c3)o2)cc1 the results were BoNT-F LC inh inactive, BoNT-A LC inh2 inactive, Autofluor counter inactive and Anthrax LF prot inactive.
For O=C(c1ccccc1F)c1cn(CC(=O)N2CCCCC2)c2ccccc12 the results were BoNT-F LC inh inactive, BoNT-A LC inh2 inactive, Autofluor counter 24432 and Anthrax LF prot inactive.
`CCOC(=O)c1ccc(COC(=O)c2ccc3c(c2)-c2ccccc2C3=O)cc1` gave BoNT-F LC inh inactive, BoNT-A LC inh2 inactive, Autofluor counter inactive and Anthrax LF prot inactive.
For COc1cccc(NC(=O)CSCC(=O)O)c1 the results were BoNT-F LC inh inactive, BoNT-A LC inh2 inactive, Autofluor counter 17067 and Anthrax LF prot inactive.
Screening Cc1ccccc1-c1nc(CN2CCC(C(=O)NCc3cccs3)CC2)c(C)o1 returned BoNT-F LC inh inactive, BoNT-A LC inh2 inactive, Autofluor counter inactive and Anthrax LF prot inactive.
`CSc1nc(SCC(=O)NC(c2ccccc2)c2ccccc2)c2c3c(sc2n1)CN(C)CC3` gave BoNT-F LC inh inactive, BoNT-A LC inh2 inactive, Autofluor counter 16363 and Anthrax LF prot inactive.
`COc1ccc(C2Nc3ccccc3C(=O)N2O)cc1CN1CCOCC1` (stereo not drawn) gave BoNT-F LC inh inactive, BoNT-A LC inh2 inactive, Autofluor counter inactive and Anthrax LF prot inactive.
CS(=O)(=O)NCc1ccc(C(=O)NCCOc2ccccc2)cc1 was read as BoNT-F LC inh inactive, BoNT-A LC inh2 inactive, Autofluor counter 17640 and Anthrax LF prot inactive.
For CC(C)CC(=O)Nc1nnc(S(=O)(=O)N2CCCCCC2)s1 the results were BoNT-F LC inh inactive, BoNT-A LC inh2 inactive, Autofluor counter inactive and Anthrax LF prot inactive.
O=C(OCC#CCSc1nnc(-c2ccccc2)o1)c1cccs1 was read as BoNT-F LC inh inactive, BoNT-A LC inh2 inactive, Autofluor counter 17034 and Anthrax LF prot inactive.
`CCc1nc2ccc(C(=O)N(C)Cc3ccccc3)cn2c1N(C)Cc1ccc(OC)cc1` gave BoNT-F LC inh inactive, BoNT-A LC inh2 inactive, Autofluor counter inactive and Anthrax LF prot inactive.
`c1nc(NC2CCCCC2)c2[nH]cnc2n1` gave BoNT-F LC inh inactive, BoNT-A LC inh2 inactive, Autofluor counter 19676 and Anthrax LF prot inactive.
`COc1cc(CNc2ccc(CNc3ncn[nH]3)cc2)ccc1OCc1ccccc1` gave BoNT-F LC inh inactive, BoNT-A LC inh2 inactive, Autofluor counter inactive and Anthrax LF prot inactive.
